PubChem BioAssay (NCI)
Values joined by “and” are separate entries in the source; they are usually repeats but may differ in a detail not shown here. Equal values may be shown once. Compounds without any hit were thinned out: in the full panel of roughly 83,000, 20% have a hit.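 Single-dose data. Exposure time 48 hours. Values below 10 considered active.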 Active and inactive are the calls of the source.

Experiments:
Experiment in all cases: NCI-60 one-dose screen, 48 h (100 = growth as untreated, 0 = no growth, -100 = all killed)
Details in all cases: 10 µM unless noted
HCT-15 colon = system: HCT-15 colon
HT29 colon = system: HT29 colon
SNB-75 CNS = system: SNB-75 CNS
SNB-19 CNS = system: SNB-19 CNS
U251 CNS = system: U251 CNS
PC-3 prostate = system: PC-3 prostate
SK-MEL-5 melanoma = system: SK-MEL-5 melanoma
UACC-62 melanoma = system: UACC-62 melanoma
LOX IMVI melanoma = system: LOX IMVI melanoma
SK-MEL-28 melanoma = system: SK-MEL-28 melanoma

Row | Compound | growth (HCT-15 colon) | growth (HT29 colon) | growth (SNB-75 CNS) | growth (SNB-19 CNS) | growth (U251 CNS) | growth (PC-3 prostate) | growth (SK-MEL-5 melanoma) | growth (UACC-62 melanoma) | growth (LOX IMVI melanoma) | growth (SK-MEL-28 melanoma)
1 | CC1(C)N(Nc2ccccc2)C(=O)C2CCCN21 (stereo not given) | 44.5% (inactive) | 65.7% (inactive) | 50.7% (inactive) | 95.4% (inactive) | 85.2% (inactive) | 9.48% (active) | 97.5% (inactive) | 21.7% (inactive) | 6.21% (active) | 79% (inactive)
2 | O=C(CCCN1CCC2(CC1)C(=O)NCN2c1ccccc1)c1ccc(F)cc1 | 100% (inactive) and 78.4% (inactive) | 60.8% (inactive) and 21.9% (inactive) | 109% (inactive) and 105% (inactive) | 98.1% (inactive) and 66.6% (inactive) | 98.6% (inactive) and 78.7% (inactive) | 106% (inactive) and 77.6% (inactive) | 56.9% (inactive) and -23.1% (active) | 102% (inactive) and 65% (inactive) | 103% (inactive) and 67.8% (inactive) | 114% (inactive) and 120% (inactive)
3 | Cc1cc[c-]cc1.Fc1c[c-]c(-c2ccccn2)c(F)c1.N#CCC[PH+](CCC#N)c1ccccc1.[Pt+2] | 22.1% (inactive) | 37.2% (inactive) | 49.9% (inactive) | 62.3% (inactive) | 56.9% (inactive) | 29.4% (inactive) | 68.6% (inactive) | 9.83% (active) | -2.55% (active) | 42.7% (inactive)
4 | CN1[C@@H](CC(=O)c2ccccc2)CCC[C@H]1CC(=O)c1ccccc1 | 97.1% (inactive) | 108% (inactive) | 90.6% (inactive) | 98.4% (inactive) | 103% (inactive) | 93% (inactive) | 102% (inactive) | 97.7% (inactive) | 93.8% (inactive) | 103% (inactive)
5 | CNC(=O)CCl | 101% (inactive) | 102% (inactive) | 96% (inactive) | 104% (inactive) | 94.7% (inactive) | 94.6% (inactive) | 96.4% (inactive) | 96.1% (inactive) | 100% (inactive) | 107% (inactive)
6 | N#CC(C#N)=C(C#N)C#N | 97.9% (inactive) | 110% (inactive) | 87.7% (inactive) | 102% (inactive) | 99.8% (inactive) | 96.8% (inactive) | 102% (inactive) | 101% (inactive) | 52.3% (inactive) | 105% (inactive)
7 | O=CC1(c2ccccc2)CCN(Cc2ccccc2)CC1 | 103% (inactive) | 107% (inactive) | 102% (inactive) | 109% (inactive) | 101% (inactive) | 98.1% (inactive) | 110% (inactive) | 105% (inactive) | 82.8% (inactive) | 112% (inactive)
8 | COc1ccc(N)cc1OC | 94.4% (inactive) | 105% (inactive) | 92% (inactive) | 101% (inactive) | 117% (inactive) | 80.1% (inactive) | 107% (inactive) | 97.5% (inactive) | 105% (inactive) | 112% (inactive)
9 | CC[C@H](C)[C@H](NC(=O)c1ncccn1)C(=O)N(C)[C@H](C[C@@H](OC(C)=O)c1nc(C(=O)N[C@@H](Cc2ccccc2)C[C@H](C)C(=O)OC)cs1)C(C)C | 10.3% (inactive) | -2.02% (active) | -3.1% (active) | 44.1% (inactive) | 16.7% (inactive) | 27.7% (inactive) | 21.5% (inactive) | 46.9% (inactive) | 21.4% (inactive) | 50.3% (inactive)
10 | CC[C@H](C)[C@H]1O[C@]2(C=C[C@@H]1C)C[C@@H]1C[C@@H](C/C=C(\C)[C@@H](O[C@H]3C[C@H](OC)[C@@H](O[C@H]4C[C@H](OC)[C@@H](NC)[C@H](C)O4)[C@H](C)O3)[C@@H](C)/C=C/C=C3\CO[C@@H]4[C@H](O)C(C)=C[C@@H](C(=O)O1)[C@]34O)O2 | -70.2% (active) | -64.3% (active) | -72.7% (active) | 13.7% (inactive) | -88.7% (active) | -16.2% (active) | -95.5% (active) | -53.1% (active) | -92.3% (active) | -79.2% (active)
11 | CN(C)c1ccc([N+](=O)[O-])c([N+](=O)[O-])c1 | 110% (inactive) and 100% (inactive) | 109% (inactive) and 102% (inactive) | 93% (inactive) and 86.4% (inactive) | 106% (inactive) and 102% (inactive) | 101% (inactive) and 96.9% (inactive) | 105% (inactive) and 100% (inactive) | 101% (inactive) and 97% (inactive) | 97.6% (inactive) and 90.3% (inactive) | 93% (inactive) | 104% (inactive)
12 | NC(N)=NC(N)=Nc1ccc(Cl)cc1 | 108% (inactive) | 97.8% (inactive) | 77.1% (inactive) | 105% (inactive) | 113% (inactive) | 89.5% (inactive) | 108% (inactive) | 111% (inactive) | 110% (inactive) | 98.9% (inactive)
13 | O=P(O)(Nc1ccccc1)Nc1ccccc1 | 119% (inactive) | 94.3% (inactive) | 81.9% (inactive) | 95.3% (inactive) | 99.3% (inactive) | 91.5% (inactive) | 94.4% (inactive) | 91.8% (inactive) | 92.7% (inactive) | 148% (inactive)
14 | CCCCn1c(=O)c(C(=O)NCc2ccccc2Cl)c(O)c2ccccc21 | 48.6% (inactive) | 75.5% (inactive) | 98.4% (inactive) | 82.6% (inactive) | 68.2% (inactive) | 34.1% (inactive) | 72.7% (inactive) | 88.5% (inactive) | 55.4% (inactive) | 103% (inactive)
15 | O=[N+]([O-])c1ccc(P(=O)(O)O)cc1 | 103% (inactive) | 100% (inactive) | 80.2% (inactive) | 108% (inactive) | 96.2% (inactive) | 91.3% (inactive) | 109% (inactive) | 105% (inactive) | 93.2% (inactive) | 109% (inactive)
16 | ClCc1ccc(Cl)c(Cl)c1 | 98.6% (inactive) | 109% (inactive) | 104% (inactive) | 96.6% (inactive) | 100% (inactive) | 91.9% (inactive) | 92.2% (inactive) | 97.9% (inactive) | 104% (inactive) | 111% (inactive)
17 | CC[C@@H](C)C(=O)O[C@H]1[C@H](O)[C@H]2[C@@H](CN3C[C@@H](C)CC[C@H]3[C@@]2(C)O)[C@@H]2C[C@]34O[C@]5(O)[C@@H](OC(=O)[C@@](C)(O)CC)CC[C@@]3(C)[C@@H]5[C@@H](OC(C)=O)[C@@H](OC(C)=O)[C@H]4[C@@]21O | 109% (inactive) | 112% (inactive) | 79.8% (inactive) | 100% (inactive) | 91.8% (inactive) | 75.8% (inactive) | 86.6% (inactive) | 96.1% (inactive) | 92.8% (inactive) | 105% (inactive)
18 | c1ccc(CCN2CCCCC2)nc1 | 74.1% (inactive) | 95.8% (inactive) | 78.8% (inactive) | 109% (inactive) | 107% (inactive) | 84.8% (inactive) | 115% (inactive) | 97.9% (inactive) | 107% (inactive) | 104% (inactive)
19 | OCCNC1CCCCC1 | 98.7% (inactive) | 109% (inactive) | 96.3% (inactive) | 105% (inactive) | 106% (inactive) | 103% (inactive) | 103% (inactive) | 97.2% (inactive) | 104% (inactive) | 104% (inactive)
20 | Nc1c(Cl)c(Cl)nc(C(=O)O)c1Cl | 95% (inactive) | 110% (inactive) | 71.4% (inactive) | 95.1% (inactive) | 94.2% (inactive) | 84.9% (inactive) | 108% (inactive) | 92.4% (inactive) | 90.7% (inactive) | 120% (inactive)
21 | COc1ccc(C(C#N)C(C)=O)cc1 (stereo not given) | 95% (inactive) | 88.7% (inactive) | 82.1% (inactive) | 105% (inactive) | 106% (inactive) | 103% (inactive) | 102% (inactive) | 97.6% (inactive) | 98.1% (inactive) | 115% (inactive)
22 | CC[PH+](CC)CC.O=COC1OC([S-])C(OC=O)C(OC=O)C1OC=O.[Au+] (stereo not given) | -74.9% (active) | -54% (active) | -24.2% (active) | -99.1% (active) | -99.5% (active) | -7.17% (active) | -96.7% (active) | -99% (active) | -89.4% (active) | -92.1% (active)
23 | CC[C@H](C)[C@H](NC(=O)[C@H]1CCCCN1C)C(=O)N(C)[C@H](C[C@@H](OC(C)=O)c1cccc(C(=O)N[C@@H](Cc2ccccc2)C[C@H](C)C(=O)OC)n1)C(C)C | 8.45% (active) | -5.46% (active) | 23.5% (inactive) | 33.1% (inactive) | 14.3% (inactive) | 18.9% (inactive) | -14.5% (active) | 38.6% (inactive) | 14.6% (inactive) | 62.8% (inactive)
24 | C[C@]12CC[C@H]3[C@@H](CC=C4c5nc(-c6ccc(Br)cc6)sc5CC[C@@]43C)[C@@H]1CC[C@@H]2O | 89.1% (inactive) | 109% (inactive) | 78.4% (inactive) | 84.4% (inactive) | 63.4% (inactive) | 101% (inactive) | 97.1% (inactive) | 84.4% (inactive) | 90% (inactive) | 90.1% (inactive)
25 | O=C(O)C1C(C(=O)O)C2(Cl)C(Cl)=C(Cl)C1(Cl)C2(Cl)Cl (stereo not given) | 105% (inactive) and 106% (inactive) | 103% (inactive) | 82.3% (inactive) and 93.7% (inactive) | 124% (inactive) and 100% (inactive) | 97.7% (inactive) and 103% (inactive) | 91.7% (inactive) and 101% (inactive) | 104% (inactive) and 116% (inactive) | 104% (inactive) and 102% (inactive) | 107% (inactive) and 98.1% (inactive) | 108% (inactive)
26 | C[N+]1(C)CCCC1c1cccnc1 (stereo not given) | 104% (inactive) | 102% (inactive) | 98% (inactive) | 105% (inactive) | 94% (inactive) | 97.6% (inactive) | 95.4% (inactive) | 102% (inactive) | 100% (inactive) | 114% (inactive)
27 | COC(=O)[C@@H](C)C[C@H](Cc1ccccc1)NC(=O)c1cccc([C@@H](C[C@H](C(C)C)N(C)C(=O)[C@@H](NC(=O)[C@H]2CCCCN2C)C2CC2)OC(C)=O)n1 | 8.07% (active) | -8.46% (active) | 27.6% (inactive) | 30% (inactive) | 4.48% (active) | 18.8% (inactive) | -22.6% (active) | 41.4% (inactive) | 12.2% (inactive) | 62% (inactive)
28 | COC(=O)C1=CO[C@@H](C)[C@@H]2CN3CCc4c([nH]c5cc(OC)ccc45)[C@@H]3C[C@H]12 | 97.6% (inactive) | 103% (inactive) | 76.9% (inactive) | 95.2% (inactive) | 103% (inactive) | 93.9% (inactive) | 98.2% (inactive) | 78.3% (inactive) | 94.6% (inactive) | 114% (inactive)
29 | CC1OC(=O)C(C(C)C)NC(=O)C(C(C)C)OC(=O)C(C(C)C)NC(=O)C(C)OC(=O)C(C(C)C)NC(=O)C(C(C)C)OC(=O)C(C(C)C)NC(=O)C(C)OC(=O)C(C(C)C)NC(=O)C(C(C)C)OC(=O)C(C(C)C)NC1=O (stereo not given) | -3.27% (active) | -32.3% (active) | -18.5% (active) | -17% (active) | -41.9% (active) | -49.8% (active) | -74.5% (active) | 5.04% (active) | -26.4% (active) | -28.8% (active)
